Laboratory results reported in PubChem BioAssay (Tox21).
Where “and” joins values, the source holds several entries; their conditions need not be identical. Equal values may be shown once. Results filed as inconclusive are left out. Calls of active or inactive are those of the source. Calls come from the whole dose curve; as a rule, active = well fitted curve in the direction sought with a large enough effect in the repeat runs; inconclusive = weak or mixed curves; inactive = no such curve, though single readings can be large; an effect the other way counts as inactive or inconclusive.

What was measured:
[1] = qHTS RealTime-Glo MT Cell Viability Assay in HEK293 cells - 40 hour (AID 1224874); settings: RealTime-Glo luminescence; max response: active compounds read low; note: nearly all actives have a fitted effect of over 50% in size
Outline: (§1)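 HEK293 cells mixed with RealTime-Glo reagents (NanoLuc plus cell-permeant prosubstrate) at 600 cells/well, preincubated 5 h at 37 C/5% CO2, then given 23 nL compound in DMSO. Nonlytic luminescence from viable cells was read at 0, 8, 16, 24, 32 and 40 h.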

[2] = A CellTox Green Cytotoxicity Assay to monitor cytotoxicity in HEK293 cells - 24 hour (AID 1224875); note: series mostly up to about 77 µM; nearly all actives have a fitted effect of over 45% in size
Outline: (§2)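 HEK293 cells premixed with CellTox Green dye were seeded at 600 cells/well and left 5 h at 37 C/5% CO2 before pin transfer of 23 nL compound in DMSO. Fluorescence from dye bound to dead-cell DNA was read during 40 h treatment.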

[3] = A CellTox Green Cytotoxicity Assay to monitor cytotoxicity in HepG2 cells - 16 hour (AID 1224876); note: nearly all actives have a fitted effect of over 45% in size
Outline: (§3)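 HepG2 cells were seeded together with the CellTox Green dye at 600 cells/well, left 5 h at 37 C/5% CO2, then given compounds in DMSO. Fluorescence from dye bound to dead-cell DNA was read repeatedly over 40 h of treatment at 37 C.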

[4] = qHTS RealTime-Glo MT Cell Viability Assay in HepG2 cells - 32 hour (AID 1224877); note: nearly all actives have a fitted effect of over 55% in size
Outline: (§4)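 Compound treatment began 5 h after plating HepG2 cells (600/well) with NanoLuc luciferase and prosubstrate. Plates stayed at 37 C for 40 h; luminescence was captured at six time points, 0 h through 40 h.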

[5] = A CellTox Green Cytotoxicity Assay to monitor cytotoxicity in HepG2 cells - 24 hour (AID 1224878); note: nearly all actives have a fitted effect of over 45% in size
Outline: as §3

[6] = A CellTox Green Cytotoxicity Assay to monitor cytotoxicity in HepG2 cells - 40 hour (AID 1224879); note: nearly all actives have a fitted effect of over 40% in size
Outline: as §3

[7] = qHTS RealTime-Glo MT Cell Viability Assay in HEK293 cells - 0 hour (AID 1224880); note: top concentration of the series differs between compounds; nearly all actives have a fitted effect of over 45% in size
Outline: as §1

[8] = A CellTox Green Cytotoxicity Assay to monitor cytotoxicity in HEK293 cells - 32 hour (AID 1224881); note: nearly all actives have a fitted effect of over 40% in size
Outline: as §2

[9] = A CellTox Green Cytotoxicity Assay to monitor cytotoxicity in HepG2 cells - 0 hour (AID 1224882); note: nearly all actives have a fitted effect of over 35% in size
Outline: as §3

[10] = A CellTox Green Cytotoxicity Assay to monitor cytotoxicity in HepG2 cells - 32 hour (AID 1224883); note: nearly all actives have a fitted effect of over 50% in size
Outline: as §3

[11] = A CellTox Green Cytotoxicity Assay to monitor cytotoxicity in HEK293 cells - 8 hour (AID 1224884); note: nearly all actives have a fitted effect of over 35% in size
Outline: as §2

[12] = qHTS RealTime-Glo MT Cell Viability Assay in HepG2 cells - 16 hour (AID 1224885); note: nearly all actives have a fitted effect of over 50% in size
Outline: as §4

[13] = qHTS RealTime-Glo MT Cell Viability Assay in HEK293 cells - 24 hour (AID 1224886); note: top concentration of the series differs between compounds; nearly all actives have a fitted effect of over 50% in size
Outline: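 Quantitative high-throughput screen of the Tox21 10K library in HEK293: cells and RealTime-Glo reagents plated together, compound added at 5 h, luminescence monitored through 40 h at 37 C.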

[14] = qHTS RealTime-Glo MT Cell Viability Assay in HEK293 cells - 8 hour (AID 1224887)
Outline: as §1

[15] = A CellTox Green Cytotoxicity Assay to monitor cytotoxicity in HEK293 cells - 16 hour (AID 1224888); note: nearly all actives have a fitted effect of over 35% in size
Outline: as §2

[16] = qHTS RealTime-Glo MT Cell Viability Assay in HepG2 cells - 0 hour (AID 1224889); note: nearly all actives have a fitted effect of over 50% in size
Outline: as §4

[17] = A CellTox Green Cytotoxicity Assay to monitor cytotoxicity in HepG2 cells - 8 hour (AID 1224890); note: nearly all actives have a fitted effect of over 45% in size
Outline: as §3

[18] = qHTS assay to identify small molecule antagonists of the estrogen receptor alpha (ER-alpha) signaling pathway using the BG1 cell line in the presence of 0.1 nM 17-beta-estradiol - cell viability counter screen (AID 1259241); note: nearly all actives have a fitted effect of over 40% in size
Outline: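 VM7Luc4E2 cells (endogenous full-length ER-alpha, 4xERE-luciferase), cultured 5 days in charcoal-stripped serum, exposed to compounds with 0.1 nM 17beta-estradiol (final) for 22 hr at 37C. Viability read in same wells as live-cell protease fluorescence after 30 min.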

[19] = qHTS assay to identify small molecule antagonists of the androgen receptor (AR) signaling pathway using the MDA cell line in the presence of 0.5 nM R1881 - cell viability counter screen (AID 1259242); note: nearly all actives have a fitted effect of over 45% in size
Outline: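 MDA-kb2 cells (human breast carcinoma, stably carrying MMTV-luciferase reporter) were exposed to compounds with 0.5 nM R1881 (final) for 16 hr at 37C, 0% CO2; viability then read as live-cell protease fluorescence (CellTiter-Fluor, 30 min) in the same wells.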

[20] = biological target: Androgen receptor (Homo sapiens) (UniProt P10275); experiment: qHTS assay to identify small molecule antagonists of the androgen receptor (AR) signaling pathway using the MDA cell line in the presence of 0.5 nM R1881 (AID 1259243); note: nearly all actives have a fitted effect of over 50% in size
Chain of Androgen receptor (Homo sapiens) (P10275 whole entry, looked up): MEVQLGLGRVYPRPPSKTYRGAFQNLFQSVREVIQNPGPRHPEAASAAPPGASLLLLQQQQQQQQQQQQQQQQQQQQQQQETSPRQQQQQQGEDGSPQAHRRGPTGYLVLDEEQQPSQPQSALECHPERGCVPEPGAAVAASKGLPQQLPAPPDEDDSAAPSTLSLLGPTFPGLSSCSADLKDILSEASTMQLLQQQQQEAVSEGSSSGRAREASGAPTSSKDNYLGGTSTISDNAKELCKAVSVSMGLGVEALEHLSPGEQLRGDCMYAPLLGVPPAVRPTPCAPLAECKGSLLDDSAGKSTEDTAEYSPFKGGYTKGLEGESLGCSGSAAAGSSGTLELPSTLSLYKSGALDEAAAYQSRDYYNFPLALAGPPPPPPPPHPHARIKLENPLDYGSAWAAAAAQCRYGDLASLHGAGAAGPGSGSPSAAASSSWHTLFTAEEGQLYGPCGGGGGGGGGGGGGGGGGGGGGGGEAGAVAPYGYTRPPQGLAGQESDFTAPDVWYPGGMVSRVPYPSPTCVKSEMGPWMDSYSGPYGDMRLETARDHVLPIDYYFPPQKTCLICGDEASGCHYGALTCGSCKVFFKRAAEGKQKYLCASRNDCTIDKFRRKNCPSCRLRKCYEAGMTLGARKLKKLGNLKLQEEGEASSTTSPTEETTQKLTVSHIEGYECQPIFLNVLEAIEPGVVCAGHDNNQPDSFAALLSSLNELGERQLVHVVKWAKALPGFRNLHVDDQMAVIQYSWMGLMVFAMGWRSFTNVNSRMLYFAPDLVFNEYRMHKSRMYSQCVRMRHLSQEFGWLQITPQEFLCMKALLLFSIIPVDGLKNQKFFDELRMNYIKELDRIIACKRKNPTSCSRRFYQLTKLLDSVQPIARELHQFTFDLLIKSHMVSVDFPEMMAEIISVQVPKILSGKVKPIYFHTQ
Outline: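 MDA-kb2 human breast carcinoma cells carrying an MMTV-luciferase reporter (AR- and GR-responsive) were plated, rested 5 hr at 37C, dosed with compounds, then stimulated with 0.5 nM R1881 (final) for 16 hr; luminescence was read after ONE-Glo.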
% is set by controls: 0 for no effect and ±100 for the full control effect.

CC(=O)C=C(C)C
inactive: max response [1] 1.7% and 8.25% | Potency [2] | Potency [3] | outcome [4] | Potency [5] | Potency [6] | outcome [7] | Potency [8] | Potency [9] | Potency [10] | Potency [11] | outcome [12] | Potency [13] | outcome [14] | Potency [15] | outcome [16] | Potency [17] | Potency [18] | outcome [19]

O=c1[nH]c(=O)[nH]c(=O)[nH]1
inactive: max response [1] 1.39% and 0.958% | Potency [2] | Potency [3] | outcome [4] | Potency [5] | Potency [6] | outcome [7] | Potency [8] | Potency [9] | Potency [10] | Potency [11] | outcome [12] | Potency [13] | outcome [14] | Potency [15] | outcome [16] | Potency [17] | Potency [18] | outcome [19] | Potency [20]

CNC(=O)Oc1ccccc1OC(C)C
inactive: max response [1] 0.581% and -1.94% | Potency [2] | Potency [3] | outcome [4] | Potency [5] | Potency [6] | outcome [7] | Potency [8] | Potency [9] | Potency [10] | Potency [11] | outcome [12] | Potency [13] | outcome [14] | Potency [15] | outcome [16] | Potency [17] | Potency [18]

Cc1ccccc1O
inactive: max response [1] 2.91% and -0.867% | Potency [2] | Potency [3] | outcome [4] | Potency [5] | Potency [6] | outcome [7] | Potency [8] | Potency [9] | Potency [10] | Potency [11] | outcome [12] | Potency [13] | outcome [14] | Potency [15] | outcome [16] | Potency [17] | Potency [18] | outcome [19]

COC(=O)c1ccccc1C(=O)OC
inactive: max response [1] -6.01% and 4.81% | Potency [2] | Potency [3] | outcome [4] | Potency [5] | Potency [6] | outcome [7] | Potency [8] | Potency [9] | Potency [10] | Potency [11] | outcome [12] | Potency [13] | outcome [14] | Potency [15] | outcome [16] | Potency [17] | Potency [18]

COC(=O)c1ccccc1N
inactive: max response [1] 1.4% and 10.1% | Potency [2] | Potency [3] | outcome [4] | Potency [5] | Potency [6] | outcome [7] | Potency [8] | Potency [9] | Potency [10] | Potency [11] | outcome [12] | Potency [13] | outcome [14] | Potency [15] | outcome [16] | Potency [17] | Potency [18]

O=[N+]([O-])c1ccc([As](=O)(O)O)cc1
inactive: max response [1] 0.69% and 11.7% | Potency [2] | Potency [3] | outcome [4] | Potency [5] | Potency [6] | outcome [7] | Potency [8] | Potency [9] | Potency [10] | Potency [11] | outcome [12] | Potency [13] | outcome [14] | Potency [15] | outcome [16] | Potency [17] | Potency [18] | outcome [19]

O=[N+]([O-])c1ccccc1
inactive: max response [1] 6.12% and 17.8% | Potency [2] | Potency [3] | outcome [4] | Potency [5] | Potency [6] | outcome [7] | Potency [8] | Potency [9] | Potency [10] | Potency [11] | outcome [12] | Potency [13] | outcome [14] | Potency [15] | outcome [16] | Potency [17] | Potency [18]

CCC12COCN1COC2
inactive: max response [1] 1.37% and 3.08% | Potency [2] | Potency [3] | outcome [4] | Potency [5] | Potency [6] | outcome [7] | Potency [8] | Potency [9] | Potency [10] | Potency [11] | outcome [12] | Potency [13] | outcome [14] | Potency [15] | outcome [16] | Potency [17] | Potency [18] | outcome [19]

Nc1ccc(Oc2ccc(N)cc2)cc1
inactive: max response [1] -6.06% and -21.5% | Potency [2] | Potency [3] | outcome [4] | Potency [5] | Potency [6] | outcome [7] | Potency [8] | Potency [9] | Potency [10] | Potency [11] | outcome [12] | Potency [13] | outcome [14] | Potency [15] | outcome [16] | Potency [17] | Potency [18] | outcome [19]

CC(NC(C)(C)C)C(=O)c1cccc(Cl)c1 (stereo not drawn)
inactive: max response [1] 6.38% and -11.6% | Potency [2] | Potency [3] | outcome [4] | Potency [5] | Potency [6] | outcome [7] | Potency [8] | Potency [9] | Potency [10] | Potency [11] | outcome [12] | Potency [13] | outcome [14] | Potency [15] | outcome [16] | Potency [17] | Potency [18] | outcome [19]

CCCCCCCCCl
inactive: max response [1] 2.47% and 5.32% | Potency [2] | Potency [3] | outcome [4] | Potency [5] | Potency [6] | outcome [7] | Potency [8] | Potency [9] | Potency [10] | Potency [11] | outcome [12] | Potency [13] | outcome [14] | Potency [15] | outcome [16] | Potency [17] | Potency [18]

CCNc1nc(NC(C)C)nc(SC)n1
inactive: max response [1] -1.45% | Potency [2] | Potency [3] | outcome [4] | Potency [5] | Potency [6] | outcome [7] | Potency [8] | Potency [9] | Potency [10] | Potency [11] | outcome [12] | Potency [13] | outcome [14] | Potency [15] | outcome [16] | Potency [17] | Potency [18] | outcome [19] | Potency [20]

CC(C)OC(=O)Nc1ccccc1
inactive: max response [1] 1.67% and 0.253% | Potency [2] | Potency [3] | outcome [4] | Potency [5] | Potency [6] | outcome [7] | Potency [8] | Potency [9] | Potency [10] | Potency [11] | outcome [12] | Potency [13] | outcome [14] | Potency [15] | outcome [16] | Potency [17] | Potency [18] | outcome [19]
